Only some compounds are listed: those with a hit (about 6.2% of all), similar ones and a draw of the others.
HCMV inh = qHTS Assay for inhibitors of the human cytomegalovirus (HCMV); HFF cells, HCMV-luciferase reporter, 72 h; active compounds read low; activity change, negative = inhibition, % at 57.5 µM; 410,000 compounds, 4.5% hits; AID 1259415, 2018; in the data active = activity change below about -60%; inconclusive = no clear call, values can overlap the other calls; inactive = above about -39%
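After 16 h attachment at 37C, HFF cells received test compound and HCMV-luciferase (1 PFU/cell); reporter luminescence read 72 h later, data normalized against buffer-only and known inhibitor Salinomycin.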
LASV entry inh = qHTS for Inhibitors of binding or entry into cells for Lassa Virus | AID 540256, 2011 | Potency, µM (highest dose often 37.9 µM), inactives show at the highest dose activity change, negative = inhibition, most hits filed as inhibitors | 300,000 compounds, 1.2% hits | Lassa virus pseudotype entry inhibition, cell reporter; calls by dose curve; tested in HEK293 cells; note: potency is the fitted concentration of half-maximal effect; nearly all actives have a fitted effect of over 50% in size
FMDV inh = High Throughput Screening for Foot and Mouth Disease Virus Antivirals. FMDV antiviral cell-based qHTS. Potency, µM (doses to about 57.9 µM), for inactives: at the highest dose activity change, negative = inhibition, hits mostly inhibitors. 410,000 compounds, 1.2% hits. AID 1159524, 2015; calls by dose curve; tested in HEK293T cells; note: read-out not given here; potency is the fitted concentration of half-maximal effect; nearly all actives have a fitted effect of over 45% in size
MARV entry inh = qHTS for inhibitors of binding or entry into cells for Marburg Virus; Potency, µM (titrated, usually from 37.8 µM), for the others: at the top dose activity change, negative = inhibition, most hits filed as inhibitors; 300,000 compounds, 1.8% hits; AID 540276, 2011; Marburg virus pseudotyped entry inhibition, cell reporter; calls by dose curve; tested in HEK293 cells; note: potency is the fitted concentration of half-maximal effect
An asterisk follows results filed as active; ? = inconclusive; nt = not tested or not shown; + = active, no number; [ ] = another dose, or the depositor's remark. % is set by controls: 0 for no effect and ±100 for the full control effect.

SMILES	HCMV inh	LASV entry inh	FMDV inh	MARV entry inh
CC(=O)N(C1=C(Cl)C(=O)c2ccccc2C1=O)C1CCCCC1	-103.4*	12.6µM*	?	?
CCOc1cc2[nH]c(=O)n(CCC(=O)N3CCN(c4ccccc4OC)CC3)c(=O)c2cc1OCC	1.7	-7.4%	-28.1%	0.8%
CNC(=S)N/N=C/C1=CCC2CC1C2(C)C (stereo unspecified)	64.1	1.3µM*	0.5%	2.6%
O=C(COC(=O)c1ccccc1Cc1ccccc1)Nc1ccc(SC(F)F)cc1	44.9	?	27.4%	?
CC(C)c1ccc(NC(=O)C2CCN(S(=O)(=O)c3ccc4c(c3)NC(=O)CO4)CC2)cc1	-68.1*	nt	?	nt
COc1cc(NC(=O)C2CCN(S(=O)(=O)c3cccs3)CC2)cc(OC)c1	-33.0	-8.0%	?	10.2%
Cc1ccsc1-c1cc2nc(NCCCN(C)C)n(C)c(=O)c2s1	87.3	nt	9.3%	nt
O=C(Nc1ccc(Nc2cccnc2)cc1)c1c[nH]c2ccccc12	-27.3	nt	nt	nt
CCn1c(=O)cc(OCC(=O)Nc2ccc(C)cn2)c2ccccc21	-60.8*	-8.9%	53.8%	26.6%
Cc1cnc(-n2ncc(C(=O)N(C)Cc3cccc4ncccc34)c2C(C)C)nc1-c1ccc(F)cc1	nt	nt	-16.6%	nt
O=C(O)c1ccc(N=Nc2c(O)ccc3ncccc23)cc1	?	nt	5.62µM*	nt
COc1ccc(CNC(=O)c2sc(=O)n(Cc3cc(C(C)=O)ccc3OC)c2C)cc1	-7.1	nt	-17.3%	nt
CN1CCN(C2=Cc3ccccc3Sc3cc(F)ccc32)CC1	24.6	-9.6%	-22.3%	?
O=C1NC(Cc2ccc(O)cc2)c2nc3ccc(Cl)cc3c(=O)n2-c2cc3ccccc3cc21 (stereo unspecified)	-105.5*	nt	?	nt
CCCCn1c(N)c(NCC)c(=O)[nH]c1=O	2.8	3.5%	-7.9%	3.9%
COC(=O)c1ccccc1C(=O)N1CCc2c(cnc(C)c2CNC(=O)c2ccccc2F)C1	nt	nt	-0.9%	nt
CN(C)c1cc[n+](CC(=O)c2ccc(-c3ccccc3)cc2)cc1	-95.1*	?	?	?
O=C(Oc1ccc(C(=S)N2CCOCC2)cc1)c1ccc(Br)cc1	-60.4*	-14.7%	-2.8%	8.3%
COc1ccc(CCn2c(C)cc(C(=O)CSc3nnnn3-c3ccccc3)c2C)cc1	-70.0*	13.3%	-14.4%	?
CC(=O)C1=C(c2cccc([N+](=O)[O-])c2)N(C(C)=O)n2c(C)nnc2S1	-93.3*	?	?	?
Cn1cc(C(=O)N/N=C/c2ccc3c(c2)OCO3)c2ccccc21	6.1	-11.2%[46.1 µM]	2.3%	12.6µM*
COc1ccccc1NS(=O)(=O)c1cccc(C(=O)N/N=C/c2ccc([N+](=O)[O-])o2)c1	-35.8	14.1µM*	?	?
O=C(NC1CCCCC1)C(c1cccs1)N(C(=O)c1ccco1)c1ccc2c(c1)OCCO2 (stereo unspecified)	-61.4*	?	4.8%	?
O=C(N[C@H]1CC[C@@]23CCCN2C(=O)CCC[C@H]3[C@H]1Cc1ccccc1)C1CCC1	12.0	nt	nt	nt
COc1ccc(OC)c(CCNC(=O)c2ccc3c(c2)c(C)c(C)n3Cc2ccccc2)c1	0.0	18.1%[46.1 µM]	?	nt
SMILES	HCMV inh	LASV entry inh	FMDV inh	MARV entry inh
O=C(NCc1nc(-c2ccc(C(F)(F)F)cc2)no1)Nc1ccc(OC(F)(F)F)cc1	-97.1*	?	-12.3%	?
CCN(CC)CCn1c2c(c(SCC(=O)Nc3nc(C)cs3)nc1=O)CCC2	-11.4	-15.5%	0.0%	?
COc1ccc2nc(C)cc(SCC(=O)NNC(=O)COc3ccccc3)c2c1	?	-5.0%	-11.6%	-15.3%
CCOC(=O)c1c(-c2ccccc2)oc2ccc(O)c(CN3CCN(C)CC3)c12	-66.4*	?	-22.3%	?
CNCCC(Oc1ccccc1OC)c1ccccc1 (stereo unspecified)	-15.8	?	-19.4%	18.3µM*
CCOC(=O)[C@]12Cc3c(cc(OC)c(OC)c3OC)[C@H]1N(C(C)C)C(=O)c1cc(OC)ccc12	-99.6*	nt	14.1µM*	nt
O=C1CN(C(=O)c2ccc(Cl)c(S(=O)(=O)N3CCc4ccccc43)c2)c2ccccc2N1	?	?	?	3.55µM*
Cc1cccc(Cn2c(=O)n(CCCCC(=O)NCc3ccc4c(c3)OCO4)c(=O)c3ccccc32)c1	-6.5	7.9%[46.1 µM]	1.9%	?
Cc1nnc(N2CCC(C(=O)NCCc3ccccc3)CC2)c2nn(-c3ccc(Cl)cc3)c(C)c12	-10.5	11.5%[46.1 µM]	0.0%	nt
CSc1nc2nccc(-c3ccc(Oc4ccccc4)cc3)n2n1	-17.3	15.8µM*	-27.6%	?
COc1cccc(CN2CCN(Cc3ccccc3C(F)(F)F)CC2)c1	10.4	-8.2%[46.1 µM]	-22.3%	?
COC1C=CC=C(C)C(=O)NC2=CC(=O)C(N)=C(CC(C)CC(OC)C(O)C(C)C=C(C)C1OC(N)=O)C2=O (stereo unspecified)	-97.5*	0.447µM*	10µM*	0.199µM*
Cc1ccc(/C=N/NC(=O)CNC(=O)c2cccs2)cc1	16.0	nt	8.2%	nt
CC(C)N1C(=O)CC[C@@H](S(=O)(=O)c2ccccc2)[C@@H]1c1ccccc1	-3.8	nt	nt	nt
O=C(Nc1ccccc1)Nc1cc([N+](=O)[O-])ccc1F	?	?	-12.4%	-18.4%
CC(NC(=O)c1cc2ccccn2n1)c1ccccc1 (stereo unspecified)	-3.4	-6.7%[46.1 µM]	0.1%	nt
Cc1cc(C)c2c(CC(=O)Nc3nnc(C(C)C)s3)coc2c1	?	-24.4%[46.1 µM]	-12.8%	?
COc1cc2c(cc1OC)CN(C(=O)c1ccncc1)CC2	-3.9	nt	-8.2%	nt
CCOC(=O)C1(CCOc2ccccc2)CCN(Cc2cc(OC)c3c(c2)OCO3)CC1	?	?	?	2.82µM*
O=C(CCS(=O)(=O)c1nc(-c2cccs2)cc(C(F)(F)F)n1)Nc1ccc(Br)cc1	-97.7*	-23.9%[46.1 µM]	39.8µM*	?
C=CCN1C(=O)NC(=O)/C(=C/c2ccc(N(C)C)c(Br)c2)C1=O	-35.2	7.94µM*	-20.4%	-4.9%[46.1 µM]
